# Of roughly 8,800 targets only a part is listed; those with a hit were picked by preference. About 0.5% of all pairs of compound and target were hits. Values without a mark were called inactive.
# How the values were obtained:
# Assay in all cases: log2 fold change, soluble protein after heating vs DMSO (PISA); higher = thermal stabilisation; K562 lysate, 10 uM; active = over 0.2 and 3.5 SD of the protein, either way, in both replicates (recomputed)
# ibrutinib = compound: C=CC(=O)N1CCC[C@@H](n2nc(-c3ccc(Oc4ccccc4)cc3)c3c(N)ncnc32)C1 [ibrutinib]
# In short: (§1)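 Thermal stability, expressed as log-two fold change relative to solvent controls, is given from duplicates. Crude K562 extract in PBS pH 7.4 with 1 mM MgCl2, at 1 mg/mL protein, was treated with 10 μM compound for 30 min and heated in aliquots for 3 min across 48°C-58°C. After pooling, adjustment to 0.5% NP-40 at 4°C and centrifugation at 21,000xg for 90 min, supernatant protein was measured by TMTpro 16plex LC-MS/MS with channel sums equalised.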
# [1] = compound: CC(=O)c1cnc2ccc(-c3cc(Cl)c(O)c(Cl)c3)nc2c1N[C@H]1CC[C@H](CN(C)C)CC1
# In short: as §1
# ralimetinib = compound: CC(C)(C)Cn1c(N)nc2ccc(-c3[nH]c(C(C)(C)C)nc3-c3ccc(F)cc3)nc21 [ralimetinib]
# In short: as §1
# [2] = compound: CC(C)(O)CC(=O)NCCn1ccc2ncnc(Nc3ccc(Oc4cccc(C(F)(F)F)c4)c(Cl)c3)c21
# In short: as §1
# [3] = compound: CC(C)C1=C2N=C(C=C(N2N=C1)NCC3=CC=CC=C3)NCCCCCCN
# In short: as §1
# [4] = compound: CC1=C(C(CC(=O)N1)C2=CC=C(C=C2)C(F)(F)F)C(=O)NC3=C(C=C4C(=C3)C=NN4)F
# In short: as §1
# [5] = compound: CC1=C(C2=C(C=C1)C(=O)C3=CC=CC=C3N2CCCN)C
# In short: as §1
# [6] = compound: CC1=C(C=C(C=C1)NC(=O)C2=CC(=CC=C2)C(C)(C)C#N)NC3=CC4=C(C=C3)N=CN(C4=O)C
# In short: as §1
# [7] = compound: CC1=C(C=C(C=C1)NC(=O)C2=CC(=CC=C2)N(C)C)NC(=O)C3=CC=C(C=C3)O
# In short: as §1
# [8] = compound: CC1=CC=C(C=C1)SC2=C3C=C(SC3=CN=C2)C(=O)N
# In short: as §1
# vemurafenib = compound: CCCS(=O)(=O)Nc1ccc(F)c(C(=O)c2c[nH]c3ncc(-c4ccc(Cl)cc4)cc23)c1F [vemurafenib]
# In short: as §1
# [9] = compound: CCCS(=O)(=O)Nc1ccc(F)c(C(=O)c2c[nH]c3ncc(Cl)cc23)c1F
# In short: as §1
# barasertib = compound: CCN(CCCOc1ccc2c(Nc3cc(CC(=O)Nc4cccc(F)c4)[nH]n3)ncnc2c1)CCOP(=O)(O)O [barasertib]
# In short: as §1
# [10] = compound: CC[C@@H]1C(=O)N(C)c2cnc(Nc3ccc(C(=O)NC4CCN(C)CC4)cc3OC)nc2N1C1CCCC1
# In short: as §1
# volasertib = compound: CC[C@@H]1C(=O)N(C)c2cnc(Nc3ccc(C(=O)N[C@H]4CC[C@H](N5CCN(CC6CC6)CC5)CC4)cc3OC)nc2N1C(C)C [volasertib]
# In short: as §1
# [11] = compound: CCn1c(C(=O)N(C2CC2)C2CC2)cc2c3c(ncn3C)c(Nc3cc(C)n(C)n3)nc21
# In short: as §1
# [12] = compound: CCn1cc(-c2ccnc3[nH]c(-c4cccc(CN(C)C)c4)cc23)c(-c2ccc(NC(=O)N(C)C)cc2)n1
# In short: as §1
# [13] = compound: CN1CCC(CNc2ccc3ncc(-c4cccc(OC(F)(F)F)c4)n3n2)CC1
# In short: as §1
# saracatinib = compound: CN1CCN(CCOc2cc(OC3CCOCC3)c3c(Nc4c(Cl)ccc5c4OCO5)ncnc3c2)CC1 [saracatinib]
# In short: as §1
# sotrastaurin = compound: CN1CCN(c2nc(C3=C(c4c[nH]c5ccccc45)C(=O)NC3=O)c3ccccc3n2)CC1 [sotrastaurin]
# In short: as §1
# UniProt Q03164, sequence (Q03164 whole entry, looked up): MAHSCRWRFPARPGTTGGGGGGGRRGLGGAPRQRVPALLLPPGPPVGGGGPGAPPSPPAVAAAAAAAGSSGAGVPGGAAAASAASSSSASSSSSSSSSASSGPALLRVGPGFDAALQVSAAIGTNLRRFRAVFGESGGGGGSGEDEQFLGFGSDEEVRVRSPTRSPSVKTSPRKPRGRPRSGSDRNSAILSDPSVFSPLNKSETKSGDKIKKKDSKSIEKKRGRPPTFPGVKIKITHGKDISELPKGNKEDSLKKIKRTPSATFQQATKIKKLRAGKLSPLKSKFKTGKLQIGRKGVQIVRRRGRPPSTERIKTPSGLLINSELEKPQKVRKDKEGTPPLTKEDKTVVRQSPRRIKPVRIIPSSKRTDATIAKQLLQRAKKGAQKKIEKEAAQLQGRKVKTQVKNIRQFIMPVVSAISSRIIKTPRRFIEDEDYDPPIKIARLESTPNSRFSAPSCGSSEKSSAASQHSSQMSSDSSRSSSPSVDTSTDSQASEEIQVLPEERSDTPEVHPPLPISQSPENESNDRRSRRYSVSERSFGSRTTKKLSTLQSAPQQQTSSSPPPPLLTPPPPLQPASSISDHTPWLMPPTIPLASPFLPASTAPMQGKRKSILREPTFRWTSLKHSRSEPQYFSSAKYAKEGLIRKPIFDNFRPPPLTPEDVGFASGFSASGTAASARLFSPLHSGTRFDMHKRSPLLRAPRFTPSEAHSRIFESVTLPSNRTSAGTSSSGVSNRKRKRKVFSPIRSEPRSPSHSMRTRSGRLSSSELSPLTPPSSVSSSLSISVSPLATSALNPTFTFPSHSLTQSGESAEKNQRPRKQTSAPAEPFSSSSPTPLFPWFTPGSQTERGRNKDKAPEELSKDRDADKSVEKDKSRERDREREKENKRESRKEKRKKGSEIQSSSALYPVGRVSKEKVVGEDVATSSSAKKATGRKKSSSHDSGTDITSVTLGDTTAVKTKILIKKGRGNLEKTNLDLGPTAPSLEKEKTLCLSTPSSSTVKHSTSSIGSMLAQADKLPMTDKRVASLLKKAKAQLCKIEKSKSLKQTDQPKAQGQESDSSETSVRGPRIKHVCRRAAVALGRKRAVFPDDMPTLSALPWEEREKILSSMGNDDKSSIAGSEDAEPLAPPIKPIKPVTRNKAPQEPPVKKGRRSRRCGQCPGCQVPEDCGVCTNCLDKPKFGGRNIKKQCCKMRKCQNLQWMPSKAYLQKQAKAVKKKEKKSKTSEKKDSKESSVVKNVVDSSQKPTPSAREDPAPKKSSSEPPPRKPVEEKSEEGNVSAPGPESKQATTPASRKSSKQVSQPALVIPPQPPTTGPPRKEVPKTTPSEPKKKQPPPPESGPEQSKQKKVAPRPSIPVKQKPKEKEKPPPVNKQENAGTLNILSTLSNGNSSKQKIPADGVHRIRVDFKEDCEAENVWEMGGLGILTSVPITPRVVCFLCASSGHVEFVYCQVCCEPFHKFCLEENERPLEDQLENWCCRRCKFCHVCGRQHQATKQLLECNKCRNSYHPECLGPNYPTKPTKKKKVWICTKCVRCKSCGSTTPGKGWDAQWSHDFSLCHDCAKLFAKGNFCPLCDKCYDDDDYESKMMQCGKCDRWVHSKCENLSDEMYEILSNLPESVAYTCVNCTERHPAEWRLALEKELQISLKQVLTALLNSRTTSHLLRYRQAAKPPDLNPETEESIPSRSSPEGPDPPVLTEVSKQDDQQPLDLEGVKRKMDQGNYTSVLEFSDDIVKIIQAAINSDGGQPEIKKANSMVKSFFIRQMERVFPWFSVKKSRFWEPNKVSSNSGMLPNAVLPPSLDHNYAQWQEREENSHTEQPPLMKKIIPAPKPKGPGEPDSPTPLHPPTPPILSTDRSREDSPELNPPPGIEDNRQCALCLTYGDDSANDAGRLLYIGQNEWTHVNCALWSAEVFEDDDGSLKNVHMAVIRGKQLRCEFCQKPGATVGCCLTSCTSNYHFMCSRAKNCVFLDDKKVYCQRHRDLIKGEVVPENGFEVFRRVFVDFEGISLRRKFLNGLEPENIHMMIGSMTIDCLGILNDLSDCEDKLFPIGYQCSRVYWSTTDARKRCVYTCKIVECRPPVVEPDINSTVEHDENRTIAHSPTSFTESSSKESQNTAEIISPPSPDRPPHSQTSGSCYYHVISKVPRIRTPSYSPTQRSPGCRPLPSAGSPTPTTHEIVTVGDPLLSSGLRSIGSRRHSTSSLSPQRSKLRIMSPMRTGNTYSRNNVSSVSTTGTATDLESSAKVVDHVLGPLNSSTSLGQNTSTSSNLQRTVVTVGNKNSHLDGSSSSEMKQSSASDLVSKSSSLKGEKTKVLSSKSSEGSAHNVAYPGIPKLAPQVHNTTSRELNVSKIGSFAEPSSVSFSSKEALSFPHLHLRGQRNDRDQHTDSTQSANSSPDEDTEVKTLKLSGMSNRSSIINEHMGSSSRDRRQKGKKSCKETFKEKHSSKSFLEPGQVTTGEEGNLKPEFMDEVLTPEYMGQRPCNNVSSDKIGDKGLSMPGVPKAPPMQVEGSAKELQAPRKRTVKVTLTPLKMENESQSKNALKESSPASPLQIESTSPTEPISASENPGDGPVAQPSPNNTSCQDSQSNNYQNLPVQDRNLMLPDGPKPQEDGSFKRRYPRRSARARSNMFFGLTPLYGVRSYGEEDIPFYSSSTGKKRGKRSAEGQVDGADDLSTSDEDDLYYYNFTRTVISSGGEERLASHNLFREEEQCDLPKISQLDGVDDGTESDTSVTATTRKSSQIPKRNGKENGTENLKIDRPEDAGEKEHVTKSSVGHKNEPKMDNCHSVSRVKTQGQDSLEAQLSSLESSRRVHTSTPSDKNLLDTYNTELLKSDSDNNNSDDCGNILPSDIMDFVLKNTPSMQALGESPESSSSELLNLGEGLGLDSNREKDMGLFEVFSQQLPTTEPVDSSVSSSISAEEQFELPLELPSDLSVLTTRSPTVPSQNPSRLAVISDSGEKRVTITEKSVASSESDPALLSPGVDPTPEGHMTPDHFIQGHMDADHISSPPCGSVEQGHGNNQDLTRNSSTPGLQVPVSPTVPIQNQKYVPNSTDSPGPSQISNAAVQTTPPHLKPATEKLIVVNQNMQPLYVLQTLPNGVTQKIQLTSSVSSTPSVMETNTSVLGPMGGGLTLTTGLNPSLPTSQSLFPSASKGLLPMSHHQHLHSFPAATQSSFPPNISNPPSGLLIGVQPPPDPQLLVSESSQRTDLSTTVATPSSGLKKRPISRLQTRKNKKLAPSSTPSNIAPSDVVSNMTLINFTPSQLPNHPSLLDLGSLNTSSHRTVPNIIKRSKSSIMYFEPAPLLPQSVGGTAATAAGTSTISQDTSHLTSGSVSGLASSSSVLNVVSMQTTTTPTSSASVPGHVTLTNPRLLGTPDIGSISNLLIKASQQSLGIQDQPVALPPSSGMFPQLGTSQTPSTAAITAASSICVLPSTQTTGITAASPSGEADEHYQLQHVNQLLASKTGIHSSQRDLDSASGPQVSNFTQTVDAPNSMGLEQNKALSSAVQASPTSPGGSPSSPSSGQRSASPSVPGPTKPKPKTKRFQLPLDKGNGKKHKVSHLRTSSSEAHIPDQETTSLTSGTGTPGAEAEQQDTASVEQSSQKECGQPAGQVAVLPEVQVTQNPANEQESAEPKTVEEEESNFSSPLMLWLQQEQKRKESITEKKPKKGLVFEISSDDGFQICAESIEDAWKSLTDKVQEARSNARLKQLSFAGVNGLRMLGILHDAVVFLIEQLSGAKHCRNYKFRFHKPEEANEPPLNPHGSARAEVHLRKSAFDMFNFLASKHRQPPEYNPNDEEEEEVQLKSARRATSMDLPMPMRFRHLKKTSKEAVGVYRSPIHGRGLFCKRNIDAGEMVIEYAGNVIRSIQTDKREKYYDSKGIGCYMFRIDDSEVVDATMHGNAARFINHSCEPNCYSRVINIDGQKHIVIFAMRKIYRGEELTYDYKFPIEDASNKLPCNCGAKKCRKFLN
# UniProt Q9H6V9, sequence (Q9H6V9 whole entry, looked up): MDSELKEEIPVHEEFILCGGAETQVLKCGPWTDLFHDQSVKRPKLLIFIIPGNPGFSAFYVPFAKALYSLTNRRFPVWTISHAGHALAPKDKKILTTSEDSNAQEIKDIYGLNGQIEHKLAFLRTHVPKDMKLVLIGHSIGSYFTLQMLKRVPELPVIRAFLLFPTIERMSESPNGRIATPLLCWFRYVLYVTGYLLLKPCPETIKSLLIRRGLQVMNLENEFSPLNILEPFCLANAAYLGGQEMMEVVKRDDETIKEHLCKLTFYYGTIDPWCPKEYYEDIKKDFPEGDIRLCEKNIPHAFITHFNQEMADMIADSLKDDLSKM
# UniProt Q9NVC6, sequence (Q9NVC6 whole entry, looked up): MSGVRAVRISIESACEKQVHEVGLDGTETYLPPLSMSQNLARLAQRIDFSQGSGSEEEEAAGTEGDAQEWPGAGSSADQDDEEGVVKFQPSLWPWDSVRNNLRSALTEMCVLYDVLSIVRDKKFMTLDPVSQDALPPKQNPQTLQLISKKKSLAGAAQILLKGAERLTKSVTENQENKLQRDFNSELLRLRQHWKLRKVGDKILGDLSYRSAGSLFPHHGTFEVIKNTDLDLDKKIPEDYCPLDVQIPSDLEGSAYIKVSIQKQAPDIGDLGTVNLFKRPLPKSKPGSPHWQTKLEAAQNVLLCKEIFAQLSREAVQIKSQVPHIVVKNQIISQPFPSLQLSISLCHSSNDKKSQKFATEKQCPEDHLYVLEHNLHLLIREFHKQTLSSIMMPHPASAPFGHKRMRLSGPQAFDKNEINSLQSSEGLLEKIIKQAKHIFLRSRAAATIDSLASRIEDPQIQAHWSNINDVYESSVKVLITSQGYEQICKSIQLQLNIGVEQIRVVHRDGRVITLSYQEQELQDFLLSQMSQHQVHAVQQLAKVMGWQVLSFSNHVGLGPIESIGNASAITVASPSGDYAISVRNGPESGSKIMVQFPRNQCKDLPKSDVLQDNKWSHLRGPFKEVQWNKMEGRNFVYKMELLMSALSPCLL
# UniProt Q13015, sequence (Q13015 whole entry, looked up): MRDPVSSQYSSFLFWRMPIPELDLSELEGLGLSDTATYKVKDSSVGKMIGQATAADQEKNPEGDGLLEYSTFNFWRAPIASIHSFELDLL
Target,log2 fold change (ibrutinib),log2 fold change [1],log2 fold change (ralimetinib),log2 fold change [2],log2 fold change [3],log2 fold change [4],log2 fold change [5],log2 fold change [6],log2 fold change [7],log2 fold change [8],log2 fold change (vemurafenib),log2 fold change [9],log2 fold change (barasertib),log2 fold change [10],log2 fold change (volasertib),log2 fold change [11],log2 fold change [12],log2 fold change [13],log2 fold change (saracatinib),log2 fold change (sotrastaurin)
KLC4 isoform 3 (UniProt Q9NSK0),-0.007,0.012,0.008,-0.023,-0.024,-0.018,0.009,0.019,-0.001,0.003,-0.038,0.02,-0.008,0.038,-0.029,0.052,0.011,-0.018,-0.012,0.003
MRPL12 (UniProt P52815),0.082,-0.05,0.006,-0.013,-0.029,-0.042,0,0.026,0.012,0.076,0.01,-0.026,0.181,0.036,0.103,-0.019,-0.412 (active),-0.032,0.004,0.015
MICU1 isoform 3 (UniProt Q9BPX6),-0.011,-0.021,0.023,0.001,-0.02,0,0.013,-0.028,0.038,0.019,-0.055,-0.004,0.094,0.002,-0.005,0.091,0.234 (active),-0.422 (active),0.006,0.044
MAST4 (UniProt O15021),0.019,0.423 (active),0.04,0.061,-0.032,-0.075,0.032,-0.173,-0.023,0.049,-0.085,-0.049,0.051,-0.126,-0.017,0.121,-0.204,0.059,-0.001,-0.015
MED14 (UniProt O60244),0.002,-0.013,0.017,-0.022,0.01,0.021,-0.029,-0.019,0.013,0.018,-0.078,0.003,0.015,-0.084,-0.023,0.008,-0.008,0.009,-0.001,0.008
LIG4 (UniProt P49917),0.056,0.174,-0.001,-0.023,0.013,-0.016,-0.021,0.004,0.015,0.109,0.041,-0.034,-0.04,-0.087,-0.182,-0.027,-0.105,0.018,0.027,0.048
KNL1 (UniProt Q8NG31),0.009,-0.014,0.012,-0.032,0.013,0.012,-0.022,0,0.004,0.012,-0.031,0.064,0.011,-0.015,-0.044,-0.012,0.015,0,0.006,0.025
LIMK2 isoform 3 (UniProt P53671),0.129,0.003,0,0.018,0.008,-0.03,-0.005,0.175,0.013,-0.073,0.031,0.046,-0.062,-0.173,-0.002,-0.046,0.963 (active),0.023,-0.017,-0.05
LDAH isoform 2 (UniProt Q9H6V9),0.015,0.021,0.029,0.097,-0.018,0.006,0.029,0.007,0,0.014,0.077,0.125,0.018,0.003,-0.036,-0.004,-0.013,-0.018,0.016,-0.01
MLLT11 (UniProt Q13015),-0.057,0.077,0.032,-0.116,0.164,0.174,-0.037,0.326,-0.008,0.055,-0.054,-0.048,0.143,-0.199,0.1,0.05,-0.01,-0.049,0.118,-0.04
LYAR (UniProt Q9NX58),-0.009,-0.035,-0.011,0.016,0.004,0.03,-0.012,0.016,0.015,0.038,0.011,0.005,-0.024,0.005,0.003,-0.027,0.312 (active),-0.128,0.028,-0.039
MCCC1 (UniProt Q96RQ3),0.034,-0.033,0.022,-0.042,-0.014,-0.028,0.026,-0.006,-0.004,0.013,0.065,0.009,0.015,0.005,-0.034,-0.025,0.139,-0.059,0.028,0.054
MGAT5 (UniProt Q09328),0.038,0.014,0.001,0.039,-0.045,-0.084,0.005,-0.002,-0.004,0.014,-0.254,-0.07,0.062,-0.08,-0.065,0.021,0.094,-0.138,-0.036,0.002
LIG3 (UniProt P49916),-0.006,0.007,0.063,0.023,-0.002,-0.018,0.04,-0.015,0.028,0.015,-0.029,-0.003,0.019,-0.127,-0.028,0.031,-0.033,-0.011,0.018,0.009
MED17 (UniProt Q9NVC6),0.018,0.003,0,-0.003,-0.017,0.04,0.019,0,0.021,0.001,0.028,0.007,0.004,-0.023,-0.02,0.002,-0.037,0.013,0.01,0.031
KMT2A isoform 3 (UniProt Q03164),-0.054,0.005,-0.008,-0.117,0.019,-0.114,-0.047,-0.046,0.025,0,0.044,-0.033,0.042,-0.035,-0.054,-0.058,-0.093,-0.01,-0.069,0.034
